Hits are enriched below; roughly 8.3% of the tested compounds scored in any of these assays.
HCV inhibitor: inhibitors of hepatitis C virus infection | Huh7.5.1 HCVcc-Cre infection, luciferase reporter, 44 h | AID 651820 | 340,000 compounds, 3.4% hits | Potency, µM (doses to about 41.8 µM), usual class: inhibitors
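Reporter virus HCVcc-Cre (~0.5 moi) infects cells exposed to compound; seeding density 1,000 cells/well with 4 h settling beforehand. Luminescence, 15 sec read, taken 44 h post-infection following a 15 min RT substrate incubation.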
FBPA Giardia inh: inhibitors of Giardia lamblia fructose-1,6-bisphosphate aldolase; Potency, µM (titrated, usually from 59.6 µM), hits mostly inhibitors; 290,000 compounds, 0.71% hits; purified Giardia FBPA; AID 2451; further: nearly all actives have a fitted effect of over 55% in size
Target sequence (A8B2U2 whole entry, looked up): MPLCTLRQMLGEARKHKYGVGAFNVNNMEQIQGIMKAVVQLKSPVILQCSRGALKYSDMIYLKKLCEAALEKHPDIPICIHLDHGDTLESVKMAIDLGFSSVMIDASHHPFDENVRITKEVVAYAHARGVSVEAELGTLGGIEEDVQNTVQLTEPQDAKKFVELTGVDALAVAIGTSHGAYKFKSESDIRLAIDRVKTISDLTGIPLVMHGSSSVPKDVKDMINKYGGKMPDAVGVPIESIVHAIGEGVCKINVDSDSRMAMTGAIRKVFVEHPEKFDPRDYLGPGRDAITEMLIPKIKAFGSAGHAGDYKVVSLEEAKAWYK
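40 nM FBPA preincubated 10 min at RT with compound (up to 57.5 uM final), then substrate plus GAPDH/TPI/NAD/arsenate coupling and diaphorase/resazurin added. Fluorescence read after 20 min at RT, 525/598 nm.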
HCMV antiviral: human cytomegalovirus inhibition; HFF cells, HCMV-luciferase reporter, 72 h; active compounds read low; activity change, negative = inhibition, % at 57.5 µM; 410,000 compounds, 4.5% hits; AID 1259415; in the data active means activity change below about -60%; inconclusive means no clear call, values can overlap the other calls; inactive means above about -39%
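Two compound doses tested in HFFs infected with HCMV-luciferase, MOI 1 PFU/cell, 72 h at 37C. Lysate luminescence read with OneGlo; data normalized against buffer-only and 10uM Salinomycin inhibitor controls.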
LASV entry inh: blocks Lassa virus binding to or entry into cells; AID 540256; Lassa virus pseudotype entry inhibition, cell reporter; 300,000 compounds, 1.2% hits; Potency, µM (top dose mostly 37.9 µM), most hits filed as inhibitors; calls by dose curve; tested in HEK293 cells; further: nearly all actives have a fitted effect of over 50% in size
FMDV inh: antivirals against foot and mouth disease virus | AID 1159524 | FMDV antiviral cell-based qHTS | Potency, µM (series often up to 57.9 µM), actives largely listed as inhibitors | 410,000 compounds, 1.2% hits; calls by dose curve; tested in HEK293T cells; further: read-out not given here; nearly all actives have a fitted effect of over 45% in size
Marburg entry inh: inhibitors of Marburg virus binding or cell entry; Marburg virus pseudotyped entry inhibition, cell reporter; AID 540276; 300,000 compounds, 1.8% hits; Potency, µM (top dose mostly 37.8 µM), actives largely listed as inhibitors; calls by dose curve; tested in HEK293 cells
Numbers stand for hits; [ ] = another dose, or the depositor's remark. Unless noted, the call rests on the fitted dose curve; in most records, active means well fitted curve in the direction sought with a large enough effect; inconclusive means small, poorly fitted or top-dose-only effect, or another doubt; inactive means no such curve, though single readings can be large; an effect the other way counts as inactive or inconclusive.

CCc1nnc(NC(=O)c2ccc(Cl)c(S(=O)(=O)N3CCc4ccccc43)c2)s1 was read as HCV inhibitor inactive, FBPA Giardia inh inactive, HCMV antiviral inactive, LASV entry inh inactive, FMDV inh inconclusive and Marburg entry inh inconclusive.
`O=C(Cc1coc2cc(O)ccc12)N1CCN(S(=O)(=O)c2ccc(Br)cc2)CC1` gave HCV inhibitor 11.2µM, HCMV antiviral inactive and FMDV inh inconclusive.
For COc1cc2c(cc1OC)-c1cc3cc(OC)c(OC)cc3c(=O)n1CC2 the results were FBPA Giardia inh inactive and FMDV inh inactive.
Screening COc1cc(OC)c(NC(=O)c2c(N3CCCC3=O)c3cc(C)ccc3n2C)cc1Cl returned HCMV antiviral inactive, LASV entry inh inactive and FMDV inh inactive.
`CCN(CC(=O)Nc1ccc(OC)cc1)CC(=O)Nc1sc2c(c1C(=O)OC)CCCC2` gave HCV inhibitor 7.94µM, HCMV antiviral inconclusive and FMDV inh inactive.
For CCSc1nnc(C(C)NS(=O)(=O)c2cccc(Cl)c2C)n1C (stereo not drawn) the results were FMDV inh inactive.
Cc1ccccc1C(=O)O/N=C(\N)Cc1cccs1 was read as HCV inhibitor inconclusive, FBPA Giardia inh inactive, HCMV antiviral -62, LASV entry inh inactive, FMDV inh inactive and Marburg entry inh inconclusive.
Screening COC(=O)C(C(=O)OC)[C@@H]1c2ccccc2[C@H]2C(=C[C@@H](C)[C@H]3C(=O)N(c4ccccc4)C(=O)[C@H]32)N1C(=O)OC returned FBPA Giardia inh inactive[12.9 µM].
Screening NC(=O)c1ccsc1NC(=O)CN1C(=O)NC2(CCCCC2)C1=O returned HCV inhibitor inactive, HCMV antiviral -105 and FMDV inh inactive.
`O=C(Cn1ncc(Cl)c(Cl)c1=O)N1CCN(Cc2ccccc2)CC1` gave HCV inhibitor 3.5µM, FBPA Giardia inh inactive, HCMV antiviral -83 and FMDV inh inconclusive.
`C=CCn1c(=O)c2ccccc2n2nnc(C(=O)OCC)c12` gave HCV inhibitor inactive, FBPA Giardia inh inactive, HCMV antiviral -62.5, LASV entry inh inactive, FMDV inh inactive and Marburg entry inh inactive.
`Cc1cc(-c2ccc(N=Nc3ccc4c(S(=O)(=O)O)cc(S(=O)(=O)O)c(N)c4c3O)c(C)c2)ccc1N=Nc1ccc2c(S(=O)(=O)O)cc(S(=O)(=O)O)c(N)c2c1O` gave FBPA Giardia inh 22µM, LASV entry inh inconclusive, FMDV inh 32µM and Marburg entry inh inconclusive.
C=CC[C@@H]1C=C[C@@H](O/N=C2/C[C@@H](O)[C@@H](O)[C@@H]3[C@@H]4C(=O)N(CC)C(=O)[C@H]4CC[C@@H]23)[C@@H](CO)O1 was read as FBPA Giardia inh inactive[12.9 µM].
For Cc1ccc(C(NC(=O)C2CCN(CCCOc3ccccc3)CC2)c2ccccn2)cc1 (stereo not drawn) the results were HCMV antiviral inactive and FMDV inh inactive.
`COc1ccc(NC=O)c(C(=O)CCNC(C)=O)c1` gave FBPA Giardia inh inactive.
`Fc1ccccc1CNc1ncnc2sccc12` gave HCV inhibitor 2.2µM, FBPA Giardia inh inactive, HCMV antiviral inactive, LASV entry inh inactive, FMDV inh inconclusive and Marburg entry inh inconclusive.
Screening c1coc(C2Nc3ccccc3-c3nc4ccccc4n32)c1 (stereo not drawn) returned HCV inhibitor 12.6µM, FBPA Giardia inh inactive, HCMV antiviral inactive, LASV entry inh inconclusive, FMDV inh inactive and Marburg entry inh inconclusive.
Screening Cc1ccc(OCC(O)C(C)NC(C)C)c2c1CCC2 (stereo not drawn) returned FBPA Giardia inh inactive, FMDV inh inactive and Marburg entry inh 15.8µM.
For CCCCC(=O)N1CCN(c2nc(-c3ccc(F)cc3)cs2)CC1 the results were HCV inhibitor inconclusive, FBPA Giardia inh inactive, HCMV antiviral inactive, LASV entry inh inactive, FMDV inh inconclusive and Marburg entry inh inactive.
`COc1ccc(-n2c(=O)c3c4c(sc3n(Cc3ccc(C(C)(C)C)cc3)c2=O)CCC4)c(OC)c1` gave HCMV antiviral inconclusive, LASV entry inh inconclusive, FMDV inh inactive and Marburg entry inh inconclusive.
CCOCCOC(=O)c1[nH]c2c(c1C)C(=O)CC(c1cccs1)C2 (stereo not drawn) was read as HCV inhibitor inactive, FBPA Giardia inh inactive, HCMV antiviral -81, LASV entry inh inconclusive, FMDV inh inactive and Marburg entry inh inconclusive.
For CCOC(=O)c1ccc(NC(=O)Cn2nc(SC)c(S(=O)(=O)c3ccc(Cl)cc3)c2N)cc1 the results were HCMV antiviral -104, LASV entry inh inconclusive, FMDV inh inconclusive and Marburg entry inh inconclusive.

Assay outcomes: PubChem BioAssay, National Center for Advancing Translational Sciences (NCATS)
